“And” between values parts separate entries of the source, which are not always exact repeats. Equal values may be shown once. Records with an inconclusive call do not appear. Some compounds were tested as several samples or in several runs, with calls that do not always agree. The source made the active and inactive calls. Unless noted, calls come from the whole dose curve; as a rule, active = well fitted curve in the direction sought with a large enough effect in the repeat runs; inconclusive = weak or mixed curves; inactive = no such curve, though single readings can be large; an effect the other way counts as inactive or inconclusive. Peptide text beside a SMILES is read from it.

outcome, Potency and activity change, negative = inhibition data for 37 molecules are collected here from PubChem BioAssay (NCATS).

A short description of test [1]: Primary qHTS for small molecule stabilizers of the endoplasmic reticulum resident proteome: Secreted ER Calcium Modulated Protein (SERCaMP) assay (AID 1508630; active = well fitted curve in the direction sought with a large enough effect; an effect the other way counts as inactive or inconclusive; note: % is set by controls: 0 for no effect and ±100 for the full control effect). In short, it runs like this:
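GLuc-SERCaMP-expressing SH-SY5Y cells, pretreated 16 h with compound, are challenged with thapsigargin to empty ER calcium stores; after 4 h, coelenterazine is added directly to the medium and luminescence is imaged.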
A general note: In qHTS, concentration-response curves come from the screen itself.

Test [2] addresses Cytochrome P450 2D6 (Homo sapiens) (UniProt P10635). In words: Cytochrome P450 family 2 subfamily D member 6 (CYP2D6) small molecule antagonists: luciferase biochemical (cell-free) qHTS assay (AID 1645840). For activity change, negative = inhibition: series mostly up to about 57 µM; % is set by controls: 0 for no effect and ±100 for the full control effect. Note: nearly all actives have a fitted effect of over 55% in size. Note: potency is the fitted concentration of half-maximal effect. Put shortly: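 P450-Glo luminescent screen: recombinant CYP2D6 enzyme–proluciferin substrate mix preincubated with compound 10 min at room temperature, then NADPH regeneration added for 1 h at room temperature. Detection reagent added for 20 min; luciferin light read as relative luminescence units.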

In test [3] the target is Cytochrome P450 3A4 (Homo sapiens) (UniProt P08684). Kind of test: Cytochrome P450 family 3 subfamily A member 4 (CYP3A4) small molecule antagonists: luciferase qHTS assay (AID 1645841). Note: nearly all actives have a fitted effect of over 45% in size. Note: potency is the fitted concentration of half-maximal effect. Put shortly: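 P450-Glo CYP3A4 enzyme with proluciferin substrate was preincubated with DMSO-dissolved compounds for 10 min at room temperature. NADPH regeneration solution started a 1 h reaction. Detection reagent stopped it, and luminescence was read after 20 min.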

In test [4] the target is Cytochrome P450 2C9 (Homo sapiens) (UniProt P11712). In words: Cytochrome P450 family 2 subfamily C member 9 (CYP2C9) small molecule antagonists: luciferase biochemical (cell-free) qHTS assay (AID 1645842). For activity change, negative = inhibition: series mostly up to about 57 µM; % is set by controls: 0 for no effect and ±100 for the full control effect. Note: nearly all actives have a fitted effect of over 55% in size. Note: potency is the fitted concentration of half-maximal effect. Put shortly:
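Luminescence, after 20 min with luciferin detection reagent, reflected CYP2C9 turnover during a 1 h NADPH-driven reaction at 37C. Enzyme-substrate mix contained 0.4% bovine serum albumin and was preincubated with compound 10 min at room temperature.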

Test [5] is described as follows: Primary qHTS for inhibitors of nuclear receptor binding SET domain protein 2 (NSD2) in an isogenic RCH-ACV NSD2 p.E1099K mutant (9B) (AID 1645876; active = well fitted curve in the direction sought with a large enough effect; an effect the other way counts as inactive or inconclusive; note: nearly all actives have a fitted effect of over 70% in size; note: potency is the fitted concentration of half-maximal effect).
A short description of test [6]: Primary qHTS for inhibitors of nuclear receptor binding SET domain protein 2 (NSD2) in an RCH-ACV wild type WT cells (2C) (AID 1645877; active = well fitted curve in the direction sought with a large enough effect; an effect the other way counts as inactive or inconclusive; note: nearly all actives have a fitted effect of over 70% in size; note: potency is the fitted concentration of half-maximal effect).
Test [7] in a line: A High-Content qHTS Against Drug Library for the Identification of Small Molecules that Inhibit DYT1 Early Onset Primary Dystonia-Associated Cell Pathology (AID 1645839; calls by dose curve; note: series mostly up to about 46 µM). Put shortly: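 Readout: %pathology, the punctate EGFP-TorsinA distribution from imaging, as the primary channel and cell count as the toxicity counterscreen. HEK293 Flp-In cells expressing delE TorsinA were induced with tetracycline and treated with compound for 48 h.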

The target of test [8] is N-terminal Xaa-Pro-Lys N-methyltransferase 1 (Homo sapiens) (UniProt Q9BV86). In words: Confirmatory qHTS for Inhibitors of N-terminal methyltransferase 1 (NTMT1): MTaseGlo Assay (AID 1645874; active = well fitted curve in the direction sought with a large enough effect; an effect the other way counts as inactive or inconclusive; note: nearly all actives have a fitted effect of over 65% in size; note: potency is the fitted concentration of half-maximal effect;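 for activity change, negative = inhibition: luminescence from SAH made as NTMT1 methylates SPKRIA peptide using SAM; series mostly up to about 100 µM; 0% = DMSO control and -100% = no-enzyme control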). Put shortly:
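Preincubation of NTMT1 (125 nM) plus SAM (100 uM) with test compounds lasted 15 min; methylation of 1 uM SPKRIA then proceeded 30 min in the dark at room temperature. Luciferase signal reported SAH produced.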

Sequence of N-terminal Xaa-Pro-Lys N-methyltransferase 1 (Homo sapiens) (Q9BV86 whole entry, looked up): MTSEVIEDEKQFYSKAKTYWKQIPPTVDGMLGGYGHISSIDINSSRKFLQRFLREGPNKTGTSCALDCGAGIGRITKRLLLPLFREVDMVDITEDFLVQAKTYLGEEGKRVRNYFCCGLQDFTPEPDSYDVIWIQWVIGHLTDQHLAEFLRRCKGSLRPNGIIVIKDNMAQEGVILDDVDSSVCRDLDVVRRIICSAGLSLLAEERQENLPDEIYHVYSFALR
Sequence of Cytochrome P450 2C9 (Homo sapiens) (P11712 whole entry, looked up): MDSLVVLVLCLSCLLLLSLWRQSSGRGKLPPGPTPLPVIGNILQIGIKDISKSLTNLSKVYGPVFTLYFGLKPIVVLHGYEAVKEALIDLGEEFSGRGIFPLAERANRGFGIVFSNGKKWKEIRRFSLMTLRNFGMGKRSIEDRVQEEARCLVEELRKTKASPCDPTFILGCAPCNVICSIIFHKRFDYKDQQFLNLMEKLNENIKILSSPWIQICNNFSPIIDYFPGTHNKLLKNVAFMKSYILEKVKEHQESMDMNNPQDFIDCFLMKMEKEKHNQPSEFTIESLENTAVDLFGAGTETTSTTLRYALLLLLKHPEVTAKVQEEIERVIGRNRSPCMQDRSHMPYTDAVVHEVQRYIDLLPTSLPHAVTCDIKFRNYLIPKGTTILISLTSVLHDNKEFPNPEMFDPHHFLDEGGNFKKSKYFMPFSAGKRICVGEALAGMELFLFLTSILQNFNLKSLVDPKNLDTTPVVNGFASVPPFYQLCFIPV
Sequence of Cytochrome P450 2D6 (Homo sapiens) (P10635 whole entry, looked up): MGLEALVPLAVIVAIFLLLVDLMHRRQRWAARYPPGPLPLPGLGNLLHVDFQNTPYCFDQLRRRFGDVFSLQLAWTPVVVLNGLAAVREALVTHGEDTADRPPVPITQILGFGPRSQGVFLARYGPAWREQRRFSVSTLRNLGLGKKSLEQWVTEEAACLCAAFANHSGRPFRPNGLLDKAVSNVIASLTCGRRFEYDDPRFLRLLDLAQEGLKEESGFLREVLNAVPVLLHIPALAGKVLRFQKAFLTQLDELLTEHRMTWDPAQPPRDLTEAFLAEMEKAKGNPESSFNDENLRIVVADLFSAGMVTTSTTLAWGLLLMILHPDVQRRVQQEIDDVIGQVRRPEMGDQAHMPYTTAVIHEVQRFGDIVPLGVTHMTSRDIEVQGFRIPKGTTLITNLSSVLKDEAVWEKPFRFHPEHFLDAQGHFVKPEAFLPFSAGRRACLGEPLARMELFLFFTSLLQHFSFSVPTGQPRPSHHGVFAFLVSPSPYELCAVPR
Sequence of Cytochrome P450 3A4 (Homo sapiens) (P08684 whole entry, looked up): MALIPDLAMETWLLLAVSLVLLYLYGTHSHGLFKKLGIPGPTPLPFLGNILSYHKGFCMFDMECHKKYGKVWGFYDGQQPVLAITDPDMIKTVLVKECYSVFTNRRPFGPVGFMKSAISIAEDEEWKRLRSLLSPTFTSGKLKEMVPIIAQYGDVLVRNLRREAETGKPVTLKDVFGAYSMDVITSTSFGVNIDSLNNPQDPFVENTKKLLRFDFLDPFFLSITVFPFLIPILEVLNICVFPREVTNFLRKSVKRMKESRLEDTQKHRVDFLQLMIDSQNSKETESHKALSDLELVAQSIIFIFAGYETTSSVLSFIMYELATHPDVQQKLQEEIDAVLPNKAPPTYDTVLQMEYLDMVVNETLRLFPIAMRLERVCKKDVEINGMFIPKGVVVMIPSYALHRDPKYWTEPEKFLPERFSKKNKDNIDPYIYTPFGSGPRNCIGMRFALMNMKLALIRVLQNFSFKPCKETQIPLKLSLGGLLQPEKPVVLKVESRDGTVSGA

As for `CCOC(=O)C1=CC2(CC)CCCN3CCc4c(n1c1ccccc41)C32` (stereo unspecified), the outcome in test [1] was inactive.

As for `O=C(C1CC1)N1CC[C@@H](Cc2n[nH]c(=O)n2-c2ccc(-c3ccc4occc4c3)cc2)C1`, the Potency is 13.5 µM (active) in test [2]; 6.74 µM (active) in test [3]; 6.74 µM (active) in test [4]; “inactive and 16.6 µM (active)” in test [5]; “inactive and 18.6 µM (active)” in test [6].

Take `COC(=O)CCC(=O)CN`: the Potency entry in test [2] and in test [4] was “inactive” throughout.

For the molecule `CC(=O)OC(C)OC(=O)C(C)c1ccc(-c2ccccc2)c(F)c1` (stereo unspecified), the result in test [7] was inactive. In addition, in test [4], the Potency was 9.77 µM (active). In addition, the Potency entry in test [5] and in test [6] was “inactive” throughout.

Turning to `N#Cc1ccc2[nH]c(O)c(-c3ccc(CN4CCOCC4)cn3)c2c1`, the Potency was 12 µM (active) and 6.74 µM (active) in test [2]; “inactive and 16.9 µM (active)” in test [4].

As for `O=C(O)CC/C=C\CC[C@H]1[C@@H](N2CCCCC2)[C@@H](O)C[C@@H]1OCc1ccc(-c2ccccc2)cc1`, the outcome in test [1] was inactive.

Turning to `COc1cc2c(Nc3ccc(Cl)c(Cl)c3F)ncnc2cc1OCC1C[C@@H]2CN(C)C[C@@H]2C1` (stereo partly specified), the Potency is 16.9 µM (active) in test [2]; 15.1 µM (active) in test [8]; 2.95 µM (active) in test [5]; 2.63 µM (active) and 1.86 µM (active) in test [6]. The Potency result in test [3] was “inactive”.

In the case of `Cc1cc(/C=C/c2ccc3cc(N(C)C)ccc3[n+]2C)c(C)n1-c1ccccc1`, the result in test [1] was inactive.

Regarding `O=C1C[C@@H](c2ccc(O)cc2)Oc2cc(O)ccc21`, in test [2], the Potency result is “inactive”. Moreover, the Potency in test [4] is 12 µM (active).

`COc1cccc2c1CCC[C@H]2CN(C)CCc1ccc2ccoc2c1`: in test [2], the Potency is 0.0535 µM (active).

For `COC(=O)C1=CO[C@@H](O[C@@H]2O[C@H](CO)[C@@H](O)[C@H](O)[C@H]2O)[C@@H]2[C@@H](C)[C@@H](O)C[C@H]12`, the result in test [1] was inactive. In addition, the Potency entry in test [5] and in test [6] was “inactive” in each case.

`CNC1CCN(C(Cc2cccc(-c3ccncc3)c2)C(=O)c2sc3c(F)ccc(F)c3c2Cl)CC1` (stereo unspecified): the results for the Potency in test [2], in test [3] and in test [4] were 0.19 µM (active), 0.12 µM (active) and 10.7 µM (active), respectively.

Turning to `NC(=O)c1ncn(C2OC(CO)C(O)C2O)n1` (stereo unspecified), in test [2], the Potency result is “inactive”.

As to `CNc1nc(Nc2cnn([C@H]3CCN(C4COC4)C[C@@H]3F)c2Cl)ncc1C(F)(F)F`, the Potency result in test [2] and in test [3] was “inactive” in each case. Besides, the Potency in test [4] is 2.68 µM (active).

On to `c1ccc(Nc2nc3c(s2)CCCc2[nH]ncc2-3)nc1`, for which the Potency in test [2] is 26.8 µM (active).

For the molecule `CC(C)N=c1cc2n(-c3ccc(Cl)cc3)c3ccccc3nc-2cc1Nc1ccc(Cl)cc1`, in test [1], the outcome was inactive. Besides, the Potency in test [2] was 1.34 µM (active).

Consider `CCCCC(C)(O)C/C=C/[C@H]1[C@H](O)CC(=O)[C@@H]1CCCCCCC(=O)OC` (stereo partly specified), for which the Potency was 10.7 µM (active) in test [2] and 2.68 µM (active) in test [4].

Consider `Clc1cc(Cl)c(OCC#CI)cc1Cl`, for which the Potency in test [2] was 0.674 µM (active); in test [4], 6.01 µM (active).

Turning to `CC(=O)N[C@@H](CC(=O)O)C(=O)N[C@@H](CCC(=O)O)C(=O)O` (Ac-Asp-Glu-OH), the result in test [1] was inactive.

In the case of `OCC(S)CS` (stereo unspecified), the results for the Potency in test [2] and in test [4] were 16.9 µM (active) and 2.68 µM (active), respectively.

Take `CCCCC/C=C\C/C=C\CCCCCCCC(=O)O`: the activity change, negative = inhibition in test [1] is -23.8% [at 3.88 µM] (inactive).

Regarding `O=C(O)CCC(=O)C(=O)O`, the Potency result in test [2] and in test [4] was “inactive” throughout.

As for `COCCN(C)Cc1ccc2nc3sc(C(=O)N(C)C4CCCCC4)cn3c2c1`, the Potency entry in test [2], in test [3], in test [5] and in test [6] was “inactive” throughout.

As to `Nc1c(N=Nc2ccc(-c3ccc(N=Nc4cc(S(=O)(=O)O)c5ccccc5c4N)cc3)cc2)cc(S(=O)(=O)O)c2ccccc12`, in test [2], the Potency was 7.56 µM (active).

Consider `O=C(O)c1cc(=O)c2c3nc4ccccc4oc-3cc(=O)c2[nH]1`, for which the results for the Potency in test [2] and in test [4] were 1.9 µM (active) and 26.8 µM (active), respectively.

As to `O=C1CC(c2ccc([N+](=O)[O-])cc2)=NN1c1ccccc1`, the Potency result in test [2] and in test [5] was “inactive” in each case. Moreover, in test [4], the Potency is 13.5 µM (active).

Take `C[C@@H]1[C@H](O)[C@@H](C)/C=C/C=C\C=C\C=C\C=C\C=C\C=C\[C@H](O[C@@H]2O[C@H](C)[C@@H](O)[C@H](N)[C@@H]2O)C[C@@H]2O[C@](O)(C[C@@H](O)C[C@@H](O)[C@H](O)CC[C@@H](O)C[C@@H](O)CC(=O)O[C@H]1C)C[C@H](O)[C@H]2C(=O)O` (stereo in doubt): the Potency entry in test [2] and in test [4] was “inactive” in each case.

Consider `c1nc(NC2CCCCCC2)c2cc(CNC[C@H]3CCCO3)sc2n1`, for which the Potency in test [2] is 19 µM (active).

As for `Cc1c(C)c2c(c(C)c1O)CC[C@@](C)(CCC[C@H](C)CCC[C@H](C)CCCC(C)C)O2`, the Potency result in test [2] and in test [4] was “inactive” throughout.

Turning to `O=C(Nc1ccc(Br)cc1)c1cc(Br)c(Br)s1`, in test [2], the Potency is 9.52 µM (active).

For the molecule `CCOc1ccc(C(Nc2ccccn2)c2ccc3ccc(C)nc3c2O)cc1C` (stereo unspecified), the Potency result in test [2] was “inactive”. In test [4], the Potency is 4.77 µM (active).

As to `c1ccc(C(OC2CCN(CCCc3nn[nH]n3)CC2)c2ccccc2)cc1`, the Potency in test [2] was 6.01 µM (active). The Potency entry in test [3], in test [4], in test [5] and in test [6] was “inactive” in each case.

Take `CC1=C(/C=C/C(C)=C/C=C/C(C)=C/CO)C(C)(C)CCC1`: the outcome in test [1] was inactive.

For the molecule `Nc1nc(N)c2nc(CNc3ccc(C(=O)N[C@@H](CCC(=O)O)C(=O)O)cc3)cnc2n1`, the Potency result in test [2] and in test [3] was “inactive” each time.

With `Cc1ccc(Sc2cncc3sc(C(N)=O)cc23)cc1`, in test [1], the result was inactive. Besides, the Potency result in test [5] is “inactive”.

As to `CCCCCCCC(=O)O`, the Potency result in test [2] is “inactive”.

As for `COc1c(C)c(C(=O)c2ccc(N)c(C(=O)O)c2)n2ccccc12`, the Potency entry in test [2], in test [8], in test [5] and in test [6] was “inactive” in each case. The Potency in test [4] is 12 µM (active) and 10.7 µM (active).
